Reference: PubChem BioAssay (NCATS)
Inconclusive results are not listed. Calls of active or inactive are those of the source. Calls follow the shape of the dose curve; as a rule, active = well fitted curve in the direction sought with a large enough effect; inconclusive = small, poorly fitted or top-dose-only effect, or another doubt; inactive = no such curve, though single readings can be large; an effect the other way counts as inactive or inconclusive.

Experiments:
[1] = qHTS of pediatric cancer cell lines to identify multiple opportunities for drug repurposing: Primary screen for SK-N-MC cells (AID 1347093);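 also: series mostly up to about 46 µM; plate controls were DMSO neutral control for no effect and bortezomib for full effect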
How it was run: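 Metabolically active cells were quantified by ATP-dependent luminescence (CellTiter-Glo, 15 min at room temperature) following 48 h treatment. Cells had been plated at 500-1,000 per well and settled for 5 h beforehand.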

[2] = qHTS of pediatric cancer cell lines to identify multiple opportunities for drug repurposing: Primary screen for BT-37 cells (AID 1347094);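 also: series mostly up to about 57 µM; plate controls were DMSO for no effect and bortezomib for full effect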
How it was run: (§1)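 CRCs from 8- or 11-point titrations (lowest final 0.59 nM NPC, 0.78 nM MIPE). Cell viability: CellTiter-Glo after 48 h incubation, 15 min room-temperature development, luminescence imaging.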

[3] = qHTS of pediatric cancer cell lines to identify multiple opportunities for drug repurposing: Primary screen for NB-EBc1 cells (AID 1347095);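 also: plate controls were DMSO neutral control for no effect and bortezomib for full effect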
How it was run: as §1

[4] = qHTS of pediatric cancer cell lines to identify multiple opportunities for drug repurposing: Primary screen for U-2 OS cells (AID 1347096);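 also: plate controls were DMSO wells for no effect and bortezomib positive control wells for full effect; nearly all actives have a fitted effect of over 50% in size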
How it was run: (§2)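 Cells (500-1,000/well) in growth media were settled 5 h at 37 degrees C, then given compounds for 48 h. Viability was read as CellTiter-Glo luminescence. Primary runs used MIPE at 11 points (0.78 nM-46 µM) and NPC at 8 points (0.59 nM-46 µM); follow-ups used 11 points.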

[5] = qHTS of pediatric cancer cell lines to identify multiple opportunities for drug repurposing: Primary screen for Saos-2 cells (AID 1347097); also: % is scaled to controls: 0 for no effect and ±100 for the full control effect; nearly all actives have a fitted effect of over 40% in size
How it was run: as §1

[6] = qHTS of pediatric cancer cell lines to identify multiple opportunities for drug repurposing: Primary screen for SK-N-SH cells (AID 1347098);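 also: DMSO served as neutral control and bortezomib at 2.3 µM as positive control; % is scaled to controls: 0 for no effect and ±100 for the full control effect; nearly all actives have a fitted effect of over 65% in size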
How it was run: (§3)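 Cells (500-1,000/well) rested 5 h, then received compounds for 48 h; metabolically active cells were measured by CellTiter-Glo luminescence. Final concentrations spanned up to 46 µM (MIPE, 11-point) or 0.59 nM-46 µM (NPC, 8-point) in primary screens, 11-point in follow-ups.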

[7] = qHTS of pediatric cancer cell lines to identify multiple opportunities for drug repurposing: Primary screen for LAN-5 cells (AID 1347100);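 also: plate controls were DMSO neutral control for no effect and bortezomib positive control for full effect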
How it was run: as §2

[8] = qHTS of pediatric cancer cell lines to identify multiple opportunities for drug repurposing: Primary screen for BT-12 cells (AID 1347101);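 also: plate controls were DMSO for no effect and bortezomib positive control for full effect; nearly all actives have a fitted effect of over 25% in size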
How it was run: as §3

[9] = qHTS of pediatric cancer cell lines to identify multiple opportunities for drug repurposing: Primary screen for Rh18 cells (AID 1347102); also: % is scaled to controls: 0 for no effect and ±100 for the full control effect; nearly all actives have a fitted effect of over 65% in size
How it was run: as §2

[10] = qHTS of pediatric cancer cell lines to identify multiple opportunities for drug repurposing: Primary screen for NB1643 cells (AID 1347099);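 also: plate controls were DMSO neutral control for no effect and bortezomib positive control for full effect; nearly all actives have a fitted effect of over 50% in size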
How it was run: as §1

CN1Cc2cc(C(=O)N3CCC(C4CCNCC4)CC3)ccc2N[C@@H](CC(=O)O)C1=O
inactive: Potency [1] | Potency [2] | Potency [3] | Potency [4] | Potency [5] | Potency [6] | Potency [7] | Potency [8] | Potency [9]

Cc1[nH]cnc1-c1ccc(Cl)cc1
inactive: Potency [1] | Potency [2] | Potency [3] | Potency [4] | Potency [5] | Potency [10] | Potency [7] | Potency [8] | Potency [9]

CC1CN(c2cc3c(cc2F)c(=O)c(C(=O)O)cn3-c2ccc(F)cc2F)CCN1 (configuration not stated)
inactive: activity change, negative = cytotoxic [1] 32.9% [at 4.84 µM] | activity change, negative = cytotoxic [2] 1.04% [at 6.03 µM] | activity change, negative = cytotoxic [3] 50.8% [at 4.84 µM] | activity change, negative = cytotoxic [4] -4.99% [at 4.84 µM] | activity change, negative = cytotoxic [5] 39.6% [at 4.84 µM] | activity change, negative = cytotoxic [6] -4.88% [at 6 µM] | activity change, negative = cytotoxic [7] 1.81% [at 4.84 µM] | activity change, negative = cytotoxic [8] -6.89% [at 6.03 µM] | activity change, negative = cytotoxic [9] -0.484% [at 4.84 µM]

O=[N+]([O-])c1nccn1CO[C@@H](CO)[C@H](O)CO
inactive: Potency [1] | Potency [2] | Potency [3] | Potency [4] | Potency [5] | Potency [10] | Potency [7] | Potency [8] | Potency [9]

C[C@]12CCC(=O)C=C1CC[C@@H]1[C@@H]2[C@@H](O)C[C@@]2(C)[C@H]1CC[C@]2(O)C(=O)COC(=O)CCC(=O)O
inactive: Potency [1] | Potency [2] | Potency [3] | Potency [4] | Potency [5] | Potency [6] | Potency [8] | Potency [9]

O=C(CCCCCCCCC#CI)Oc1ccccc1
inactive: Potency [1] | Potency [2] | Potency [3] | Potency [4] | Potency [5] | Potency [10] | Potency [7] | Potency [8] | Potency [9]

CCCCCCn1c(=O)c2c(ncn2C)n(C)c1=O
inactive: Potency [1] | Potency [2] | Potency [3] | Potency [4] | Potency [5] | Potency [6] | Potency [7] | Potency [9]

Oc1cccc2[nH]ccc12
inactive: Potency [1] | Potency [2] | Potency [3] | Potency [4] | Potency [5] | Potency [10] | Potency [7] | Potency [8] | Potency [9]

Cc1cc(CCCOc2c(C)cc(-c3noc(C(F)(F)F)n3)cc2C)on1
inactive: Potency [1] | Potency [2] | Potency [3] | Potency [4] | Potency [5] | Potency [10] | Potency [9]

COc1cc(C(=O)OC(COCCC(C)C)CN2CCOCC2)cc(OC)c1OC (configuration not stated)
inactive: Potency [1] | Potency [2] | Potency [3] | Potency [4] | Potency [5] | Potency [10] | Potency [7] | Potency [8] | Potency [9]

CCOC(=O)[C@H](CCc1ccccc1)N[C@@H](C)C(=O)N(CC(=O)O)C1Cc2ccccc2C1
inactive: Potency [1] | Potency [2] | Potency [3] | Potency [4] | Potency [5] | Potency [10] | Potency [7] | Potency [8] | Potency [9]

CCCOc1ccc2c(c1)CC[C@@H]1[C@@H]2CC[C@]2(C)C(OC)CC[C@@H]12 (some centres not stated)
inactive: Potency [1] | Potency [2] | Potency [3] | Potency [4] | Potency [5] | Potency [10] | Potency [7] | Potency [8] | Potency [9]

CC(=O)Nc1ccc(S(=O)(=O)Nc2cc(C)on2)cc1
inactive: Potency [1] | Potency [2] | Potency [3] | Potency [4] | Potency [5] | Potency [6] | Potency [7] | Potency [8] | Potency [9]

CCCCCC1Nc2cc(C(F)(F)F)c(S(N)(=O)=O)cc2S(=O)(=O)N1 (configuration not stated)
inactive: Potency [1] | Potency [2] | Potency [3] | Potency [4] | Potency [5] | Potency [10] | Potency [7] | Potency [8] | Potency [9]

COc1ccccc1OCC1CNC(=O)O1 (configuration not stated)
inactive: Potency [1] | Potency [2] | Potency [3] | Potency [4] | Potency [5] | Potency [10] | Potency [7] | Potency [8] | Potency [9]

O=C1[C@@H]2[C@H]3CC[C@H](C3)[C@@H]2C(=O)N1CCCCN1CCN(c2ncccn2)CC1
inactive: Potency [1] | Potency [2] | Potency [3] | Potency [4] | Potency [5] | Potency [10] | Potency [7] | Potency [8] | Potency [9]

CCC(C(=O)OCCN1CCOC(c2ccccc2)C1C)c1ccccc1 (configuration not stated)
inactive: Potency [1] | Potency [2] | Potency [3] | Potency [4] | Potency [5] | Potency [10] | Potency [7] | Potency [9]

O=C(O)C1CCC1
inactive: Potency [1] | Potency [2] | Potency [3] | Potency [4] | Potency [5] | Potency [10] | Potency [8] | Potency [9]

OCCc1ccccc1
inactive: Potency [1] | Potency [2] | Potency [3] | Potency [4] | Potency [5] | Potency [10] | Potency [7] | Potency [8] | Potency [9]

COC(=O)c1cc(S(N)(=O)=O)ccc1OC
inactive: Potency [1] | Potency [2] | Potency [3] | Potency [4] | Potency [5] | Potency [6] | Potency [7] | Potency [8] | Potency [9]

O=C1CC(c2ccc(Cl)cc2)CC(=O)N1
inactive: Potency [1] | Potency [2] | Potency [3] | Potency [4] | Potency [5] | Potency [7] | Potency [8] | Potency [9]

C[C@@H]1C[C@H]2[C@@H]3CCC4=CC(=O)C=C[C@]4(C)[C@@]3(F)[C@@H](O)C[C@]2(C)[C@@]1(O)C(=O)COC(=O)c1ccncc1
inactive: Potency [1] | Potency [2] | Potency [3] | Potency [4] | Potency [5] | Potency [10] | Potency [7] | Potency [8] | Potency [9]

Nc1ccc([N+](=O)[O-])c(C(F)(F)F)c1
inactive: Potency [1] | Potency [2] | Potency [3] | Potency [4] | Potency [5] | Potency [10] | Potency [7] | Potency [9]

Cc1cccc(C)c1NC(=O)c1ccc(N)cc1
inactive: Potency [1] | Potency [2] | Potency [3] | Potency [4] | Potency [5] | Potency [6] | Potency [7] | Potency [8] | Potency [9]

CCC1(c2cnc[nH]2)Cc2ccccc2C1
inactive: Potency [1] | Potency [2] | Potency [3] | Potency [4] | Potency [6] | Potency [10] | Potency [7] | Potency [8] | Potency [9]
